# Reference: PubChem BioAssay (NCATS)
# Values joined by “and” are separate entries in the source; they are usually repeats but may differ in a detail not shown here. Identical values can stand only once. Results filed as inconclusive are left out. Active and inactive are the calls of the source. Unless noted, calls come from the whole dose curve; as a rule, active = well fitted curve in the direction sought with a large enough effect; inconclusive = small, poorly fitted or top-dose-only effect, or another doubt; inactive = no such curve, though single readings can be large; an effect the other way counts as inactive or inconclusive. Numbered stars: 1 amine (or outer) side, 2 acyl side, 3 side chain; on linkers, the order of the positions; unused ones are H or OH. Bridge positions count the residues as written; N and C are the ends. Square brackets hold non-standard residues; d marks the D form. Peptide text beside a SMILES is read from it. I, II: the chains in the order shown. Actinocin(9to1) = Cc1c2oc3c(C)ccc(C(=O)[*:1])c3nc-2c(C(=O)[*:2])c(N)c1=O; NMeV = CN[C@H](C(=O)O)C(C)C; Sar = CNCC(=O)O
# Tests used:
# [1] = Cell Viability - LYMP2-020 (AID 986); note: nearly all actives have a fitted effect of over 55% in size; note: potency is the fitted concentration of half-maximal effect
# Outline: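 Human lymphoblastoid cells, 2500/well, were pre-incubated 5 hr at 37 C, then exposed to compounds for 24 hr at 37 C in complete medium. Intracellular ATP was read by CellTiter-Glo luminescence, and AC50 was derived by Hill fitting of concentration-response data.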
# [2] = Cell Viability - LYMP2-024 (AID 988); note: nearly all actives have a fitted effect of over 60% in size; note: potency is the fitted concentration of half-maximal effect
# Outline: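 Human lymphoblastoid cells (2500/well) in complete medium were preincubated 5 hr at 37 C, then exposed to compounds for 24 hr at 37 C. Intracellular ATP was read by CellTiter-Glo luminescence; AC50 from Hill-equation fits of concentration-response data.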
# [3] = Cell Viability - LYMP2-026 (AID 989); note: nearly all actives have a fitted effect of over 50% in size; note: potency is the fitted concentration of half-maximal effect
# Outline: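 Human lymphoblastoid cells (2500/well) in complete medium were preincubated 5 hr at 37 C, then exposed to compounds for 24 hr at 37 C. Cellular ATP was read by CellTiter-Glo luminescence; AC50 from Hill-equation fits of concentration-response data.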
# [4] = Cell Viability - LYMP1-002 - Assay at 40 hr (AID 994); note: nearly all actives have a fitted effect of over 60% in size; note: potency is the fitted concentration of half-maximal effect
# Outline: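 Human lymphoblastoid cells, 2500/well in complete medium, were preincubated 5 hr at 37 C, then exposed to compounds for 40 hr at 37 C. Intracellular ATP was read by CellTiter-Glo luminescence after 30 min at room temperature; AC50 from Hill-equation fits.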
# [5] = qHTS Assay for Lipid Storage Modulators (AID 1519; calls by dose curve; for activity change, negative = inhibition: % is set by controls: 0 for no effect and ±100 for the full control effect); conditions: Drosophila S3 cells, BODIPY lipid droplet/cell ratio, laser cytometry, cells loaded with oleic acid
# Outline: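 Cells seeded at 5,000 per well were treated with compounds over a concentration series and loaded with oleic acid (400 uM, as added). Lipid droplet fluorescence (488 nm excitation, 500-530 nm channel) was read by laser-scanning cytometry and normalized to 20 uM Triacsin C.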
# [6] = molecular target: DNA repair nuclease/redox regulator APEX1 (Homo sapiens) (UniProt P27695); test: qHTS Validation Assay for Inhibitors of the Human Apurinic/apyrimidinic Endonuclease 1 (APE1) (AID 1705;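 note: TAMRA fluorescence gain over two minutes as APE1 cuts a quenched THF abasic duplex; % is set by controls: 0 for no effect and ±100 for the full control effect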)
# Outline: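 Substrate: 50 nM final fluorophore/quencher THF-abasic duplex. Enzyme preincubated with compounds 15 min, RT. Progress derived from fluorescence difference, third minus first kinetic read.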
# [7] = Counterscreen for APE1 Inhibitors: Fluorescent Dye Displacement Validation Assay (AID 1707);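 note: plate controls were ThO with dsDNA and no compound for no effect and ThO without dsDNA for full effect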
# Outline: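 ThO 250 nM + dsDNA 50 nM (THF abasic site, 5'-TAMRA), Tris-HCl pH7.5/50mM NaCl/2 mM MgCl2/0.01% Tween-20; compounds pin-transferred; ex 480/em 540 nm endpoint. Neutral = no compound; no-DNA ThO wells = negative control.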
# [8] = molecular target: Alpha-galactosidase A (Homo sapiens) (UniProt P06280); test: Counterscreen for Glucocerebrosidase Inhibitors: qHTS Assay for Human alpha-Galactosidase at pH 4.5 (AID 992); note: 0% is about no effect
# Outline: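 Read-out is 4-methylumbelliferone fluorescence (365 nm excitation, 440 nm emission) after a pH 10 NaOH/glycine stop. Reactions held 2 nM enzyme and 80 uM substrate at pH 4.5 for 20 min at room temperature.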
# [9] = molecular target: alpha-glucosidase (Oryza sativa, rice) (UniProt Q653V4); test: Counterscreen for Glucocerebrosidase Inhibitors: qHTS Assay for Rice alpha-Glucosidase at pH 5.0 (AID 997);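 note: 0% = full activity with enzyme and -100% = basal without enzyme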
# Outline: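 Rice alpha-glucosidase (4 nM final) with 400 uM 4-methylumbelliferyl-alpha-D-glucopyranoside in citrate buffer pH 5.0, 20 min at room temperature, stopped at pH 10; fluorescence 365/440 nm, compounds 0.7 nM–77 uM, AC50 from Hill fits.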
# [10] = measured here: cell count channel max response
# [11] = measured here: lipid channel max response
# Alpha-galactosidase A (Homo sapiens), sequence (P06280 whole entry, looked up): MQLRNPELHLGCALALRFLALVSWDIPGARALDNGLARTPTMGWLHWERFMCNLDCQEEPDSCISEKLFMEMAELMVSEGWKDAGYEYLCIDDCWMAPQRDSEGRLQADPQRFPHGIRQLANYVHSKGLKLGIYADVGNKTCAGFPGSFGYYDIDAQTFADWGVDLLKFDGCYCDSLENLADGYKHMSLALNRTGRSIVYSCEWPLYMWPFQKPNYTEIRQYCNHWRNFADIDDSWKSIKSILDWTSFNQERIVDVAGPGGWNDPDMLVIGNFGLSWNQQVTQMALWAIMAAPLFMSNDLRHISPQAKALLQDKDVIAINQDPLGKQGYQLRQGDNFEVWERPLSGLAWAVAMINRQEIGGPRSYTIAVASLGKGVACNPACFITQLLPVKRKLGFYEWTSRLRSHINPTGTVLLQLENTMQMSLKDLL
# DNA repair nuclease/redox regulator APEX1 (Homo sapiens), sequence (P27695 whole entry, looked up): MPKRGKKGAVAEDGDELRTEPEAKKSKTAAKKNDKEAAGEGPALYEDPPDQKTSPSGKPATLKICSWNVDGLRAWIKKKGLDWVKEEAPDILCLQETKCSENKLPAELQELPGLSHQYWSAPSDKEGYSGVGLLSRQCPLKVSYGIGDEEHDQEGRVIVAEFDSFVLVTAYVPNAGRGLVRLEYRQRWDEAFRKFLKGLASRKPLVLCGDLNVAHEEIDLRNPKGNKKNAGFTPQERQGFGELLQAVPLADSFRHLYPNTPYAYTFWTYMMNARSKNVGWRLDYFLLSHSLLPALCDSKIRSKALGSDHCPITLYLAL
smiles,measurement,setting,value
CC(=O)Oc1ccc(C(c2ccc(OC(C)=O)cc2)c2ccccn2)cc1,Potency,[1],inactive
same,Potency,[2],inactive
same,Potency,[3],inactive
same,Potency,[4],inactive
same,"activity change, negative = inhibition",[5]; at 25.7 µM (top of the series),-1.79% (inactive)
same,max response,[5]; [10],-13.8%
same,max response,[5]; [11],-14.3%
C=CCc1ccc(O)c(OC)c1,Potency,[1],inactive
same,Potency,[2],inactive
same,Potency,[3],inactive
same,Potency,[4],inactive
same,"activity change, negative = inhibition",[5]; at 57.5 µM (top of the series),13.1% (inactive) and 1.99% (inactive)
same,max response,[5]; [10],19.8% and 9.66%
same,max response,[5]; [11],40.9% and 11.8%
CC/C(=C(/CC)c1ccc(O)cc1)c1ccc(O)cc1,Potency,[1],inactive
same,Potency,[2],inactive
same,Potency,[3],inactive
same,Potency,[4],inactive
same,"activity change, negative = inhibition",[5]; at 57.5 µM (top of the series),9.04% (inactive)
same,max response,[5]; [10],9.58%
same,max response,[5]; [11],18.5%
CNCCC(Oc1ccccc1C)c1ccccc1 (stereo not drawn),"activity change, negative = inhibition",[5]; at 57.5 µM (top of the series),2.16% (inactive)
same,max response,[5]; [10],19.1%
same,max response,[5]; [11],23.2%
same,Potency,[6],inactive
same,outcome,[7],inactive
Nc1ccc(C(=O)O)cc1,Potency,[1],inactive
same,Potency,[2],inactive
same,Potency,[3],inactive
same,Potency,[4],inactive
same,"activity change, negative = inhibition",[5]; at 57.5 µM (top of the series),6.97% (inactive)
same,max response,[5]; [10],13.3%
same,max response,[5]; [11],22.6%
COc1cccc2c1C(=O)c1c(O)c3c(c(O)c1C2=O)C[C@@](O)(C(=O)CO)C[C@@H]3O[C@H]1C[C@H](N)[C@H](O)[C@H](C)O1,Potency,[1],316 nM (active)
same,Potency,[2],199 nM (active)
same,Potency,[3],501 nM (active)
same,Potency,[4],794 nM (active)
CC(=O)O[C@]1(C(C)=O)CC[C@H]2[C@@H]3C[C@H](C)C4=CC(=O)CC[C@]4(C)[C@H]3CC[C@@]21C,Potency,[4],inactive
CNCCC=C1c2ccccc2CCc2ccccc21,outcome,[8],inactive
same,outcome,[9],inactive
same,"activity change, negative = inhibition",[5]; at 25.7 µM (top of the series),-2% (inactive)
same,"activity change, negative = inhibition",[5]; at 57.5 µM (top of the series),7.28% (inactive)
same,max response,[5]; [10],-0.512% and 24.9%
same,max response,[5]; [11],-6.43% and 39.3%
same,Potency,[6],inactive
same,outcome,[7],inactive
Oc1c(Cl)cc(Cl)cc1Sc1cc(Cl)cc(Cl)c1O,Potency,[1],31600 nM (active)
same,Potency,[4],50100 nM (active)
same,"activity change, negative = inhibition",[5]; at 57.5 µM (top of the series),0.0363% (inactive)
same,max response,[5]; [10],9.87%
same,max response,[5]; [11],13.2%
Oc1cc(O)c2c(c1)O[C@H](c1ccc(O)c(O)c1)[C@H](O)C2,outcome,[8],inactive
same,outcome,[9],inactive
same,"activity change, negative = inhibition",[5]; at 25.7 µM (top of the series),-1.15% (inactive) and 0.397% (inactive)
same,max response,[5]; [10],-2.18% and -16.1%
same,max response,[5]; [11],-4.1% and -15.5%
NC(=NCCCCCCN=C(N)/N=C(\N)Nc1ccc(Cl)cc1)/N=C(\N)Nc1ccc(Cl)cc1,Potency,[1],39800 nM (active)
same,Potency,[2],39800 nM (active)
same,Potency,[3],50100 nM (active)
same,Potency,[4],39800 nM (active)
CN1CCC[C@@H]1c1cccnc1,outcome,[8],inactive
same,outcome,[9],inactive
C[C@@H]1C(=O)NC2=Nc3cccc(Cl)c3CN21,outcome,[8],inactive
same,outcome,[9],inactive
same,"activity change, negative = inhibition",[5]; at 57.5 µM (top of the series),2.07% (inactive)
same,max response,[5]; [10],-20.8%
same,max response,[5]; [11],-17.8%
same,Potency,[6],inactive
same,outcome,[7],inactive
COC1=CC(=O)C[C@@H](C)[C@]12Oc1c(Cl)c(OC)cc(OC)c1C2=O,Potency,[1],inactive
same,Potency,[2],inactive
same,Potency,[3],inactive
same,"activity change, negative = inhibition",[5]; at 57.5 µM (top of the series),14.1% (inactive)
same,max response,[5]; [10],4.54%
same,max response,[5]; [11],22.2%
"Cc1c2oc3c(C)ccc(C(=O)N[C@@H]4C(=O)N[C@H](C(C)C)C(=O)N5CCC[C@H]5C(=O)N(C)CC(=O)N(C)[C@@H](C(C)C)C(=O)O[C@@H]4C)c3nc-2c(C(=O)N[C@@H]2C(=O)N[C@H](C(C)C)C(=O)N3CCC[C@H]3C(=O)N(C)CC(=O)N(C)[C@@H](C(C)C)C(=O)O[C@@H]2C)c(N)c1=O (I: T[dV]P[Sar][NMeV] / II: T[dV]P[Sar][NMeV]; ester I:1-I:C, II:1-II:C; linker I:N-II:N via Actinocin(9to1))",Potency,[1],6.3 nM (active)
same,Potency,[2],4 nM (active)
same,Potency,[4],3.2 nM (active)
